Compound activity from PubChem.
Pf Dd2 growth = blocks growth of Plasmodium falciparum Dd2 parasites; P. falciparum Dd2 growth, SYBR Green, 72 h; hits give low values; activity change, % at 10 µM; 2.3% of 94,000 active; in the data active = activity change below about -80%
C diff growth = inhibitors of Clostridium difficile growth. growth activity, negative = inhibition, % at 16 µg/mL (by protocol). Clostridium difficile clinical isolate growth, OD600, 24 h; hits give low values. 0.25% of 86,000 active;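 active = mean growth activity at or below -80% and every replicate also at or below -80%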;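 note: 0% = DMSO wells and -100% = levofloxacin 16 µg/mL wells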
T cruzi growth = T. cruzi proliferation inhibition. inhibition, % at 8.34 µM. 5.9% of 77,000 active. T. cruzi beta-gal in NIH3T3, GalScreen luminescence, 90 h;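 active = mean inhibition above about 93%, with at least 55% of replicates each passing it, limit read from the data, passing the limit was not always enough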
* hit, by the source's call; ? = inconclusive; . = not tested or not shown; ! = not active in a repeat. Compounds with a hit are over-represented: about 6.7% of the library has one in this group of screens.

SMILES | Pf Dd2 growth | C diff growth | T cruzi growth
CN1c2ccc(-c3ccc(F)cc3)cc2[C@H]2[C@H](CCN2C(=O)C2CCOCC2)[C@H]1CO | 26 | 1 | 88
COc1ccccc1C(=O)N1C[C@@H]2[C@H](c3ccccc31)[C@@H](CO)N2Cc1ccc(F)cc1 | -4 | 2 | -30
C[C@@H]1CN([C@@H](C)CO)C(=O)c2ccccc2-c2ccccc2CO[C@H]1CN(C)C(=O)Nc1cccc(C(F)(F)F)c1 | -87* | 0 | 49
CO[C@@H]1CN(C)C(=O)c2cc(NC(=O)Cc3ccccc3)ccc2OC[C@H](C)N(C(=O)c2ccccc2F)C[C@@H]1C | -82* | . | -49
C[C@H](CO)N1C[C@H](C)[C@@H](CN(C)C(=O)C2CCCCC2)OCCCC[C@H](C)Oc2ccc(NC(=O)Nc3ccc(F)cc3)cc2C1=O | 1 | -1 | 84
COc1ccc(C#Cc2ccc3c(c2)[C@@H]2[C@@H](CCN2C(=O)C2CCC2)[C@H](CO)N3)cc1 | -87* | 51 | .
COc1cccc(-c2ccc3c(c2)[C@H]2[C@H](CCN2C(=O)C2CCCC2)[C@@H](CO)N3)c1 | -83* | 3 | .
OC[C@@H]1[C@H](c2ccc(-c3ccc(F)cc3)cc2)[C@H]2CN(Cc3cccnc3)CCCCN12 | -57 | 0 | 90
COc1ccc(S(=O)(=O)Nc2ccc3c(c2)C(=O)N([C@@H](C)CO)C[C@@H](C)[C@@H](CN(C)S(=O)(=O)c2ccc(Cl)cc2)OCCCC[C@H](C)O3)cc1 | -85* | 10 | 92
N#Cc1ccc(-c2ccc(C3[C@@H]4CN(C(=O)Nc5ccc(C(F)(F)F)cc5)C[C@H]3N4)cc2)cc1 (stereo partly drawn) | ? | -96*! | .
CCCN1C[C@@H](C)[C@H](OC)CN(C)C(=O)c2cc(NC(=O)c3cnccn3)ccc2OC[C@H]1C | -6 | . | -80
C[C@@H]1CCCCO[C@@H](CN(C)C(=O)Nc2ccc(F)cc2)[C@H](C)CN([C@H](C)CO)C(=O)c2cc(NC(=O)c3ccccc3)ccc2O1 | -32 | -7 | 93
C[C@H]1CCCCO[C@@H](CN(C)CC2CCCCC2)[C@@H](C)CN([C@@H](C)CO)C(=O)c2cc(NC(=O)CCCN(C)C)ccc2O1 | -89* | 4 | 18
COc1ccc(NC(=O)N(C)C[C@@H]2OCCCC[C@H](C)Oc3ccc(NC(=O)Nc4ccc(C(F)(F)F)cc4)cc3C(=O)N([C@@H](C)CO)C[C@@H]2C)cc1 | -7 | -4 | 120*
COc1cccc(S(=O)(=O)N2CCCCN3[C@@H](CO)[C@@H](c4ccc(C#CCC(C)C)cc4)[C@@H]3C2)c1 | -84* | 2 | 93
N#C[C@H]1[C@@H](c2ccc(-c3ccccc3)cc2)[C@@H](CO)N1S(=O)(=O)Cc1ccccc1 | -15 | 0 | 91
COc1ccc(NC(=O)N(C)C[C@@H]2Oc3c(NC(=O)Nc4cccc5ccccc45)cccc3C(=O)N([C@@H](C)CO)C[C@@H]2C)cc1 | -42 | -2 | 77
N#C[C@@H]1[C@@H](c2ccc(C#Cc3ccccc3F)cc2)[C@H](CO)N1C(=O)C1CCC1 | -44 | 9 | 92
C[C@@H]1CCCCO[C@@H](CN(C)C(=O)Nc2ccc(C(F)(F)F)cc2)[C@@H](C)CN([C@H](C)CO)C(=O)c2cc(NC(=O)c3ccncc3)ccc2O1 | -79 | 3 | .
C[C@@H]1CN([C@@H](C)CO)C(=O)c2cc(NC(=O)CCC(F)(F)F)ccc2O[C@@H](C)CCCCO[C@@H]1CN(C)C(=O)CCC(F)(F)F | 12 | 3 | .
C[C@@H]1CN([C@H](C)CO)C(=O)c2cccc(NS(=O)(=O)c3ccc(Cl)cc3)c2O[C@@H]1CN(C)Cc1ccc(C(=O)Nc2ccccc2N)cc1 | -87* | 2 | 93
COc1ccc2c3c(n(C)c2c1)[C@@H](CO)N(C(=O)Nc1ccc(F)cc1)CC31CCN(S(=O)(=O)c2cccs2)CC1 | -66 | -2 | .
C[C@@H]1CN([C@H](C)CO)C(=O)c2cccc(NC(=O)CCCCCC(=O)Nc3ccccc3N)c2O[C@H]1CN(C)Cc1ccccc1 | -88* | 1 | .
CCNC(=O)C[C@@H]1CC[C@H]2[C@@H](COC[C@@H](O)CN2C(=O)Nc2ccc(C(F)(F)F)cc2)O1 | -32 | -100* | -63
COc1ccc(CN(C)C[C@@H]2Oc3c(NC(=O)Nc4ccc(C(F)(F)F)cc4)cccc3C(=O)N([C@@H](C)CO)C[C@H]2C)cc1 | -1 | 15 | .
SMILES | Pf Dd2 growth | C diff growth | T cruzi growth
CC(C)CC#Cc1cnc2c(c1)C(=O)N([C@@H](C)CO)C[C@@H](C)[C@H](CN(C)S(C)(=O)=O)O2 | -13 | -7 | 41
Cc1noc(C)c1S(=O)(=O)Nc1ccc2c(c1)C(=O)N([C@@H](C)CO)C[C@H](C)[C@H](CN(C)S(=O)(=O)c1ccc(Cl)cc1)OCCCC[C@@H](C)O2 | -73 | 0 | 91
COc1cccc(C#Cc2ccc3c(c2)[C@@H]2[C@@H](CCN2C(=O)c2ccccc2F)[C@@H](CO)N3C)c1 | -22 | -97* | 50
CCCC#Cc1ccc2c(c1)O[C@H](CN(C)Cc1cncnc1)[C@@H](C)CN([C@H](C)CO)S2(=O)=O | -25 | 8 | 86
C[C@@H]1CCCCO[C@H](CN(C)C(=O)Nc2ccc(C(F)(F)F)cc2)[C@@H](C)CN([C@@H](C)CO)C(=O)c2cc(NS(=O)(=O)c3ccc(F)cc3)ccc2O1 | -84* | 4 | 78
Cc1ccc(S(=O)(=O)N(C)C[C@H]2OCCCC[C@@H](C)Oc3ccc(NC(=O)Nc4ccc(C(F)(F)F)cc4)cc3C(=O)N([C@H](C)CO)C[C@@H]2C)cc1 | -73 | 4 | .
C[C@H]1CN([C@@H](C)CO)C(=O)c2cccc(NC(=O)Nc3ccc(F)cc3)c2O[C@H]1CN(C)Cc1ccc(Oc2ccccc2)cc1 | 13 | . | 25
C[C@H]1CN([C@@H](C)CO)C(=O)Cc2cc(NC(=O)Nc3ccc(F)cc3)ccc2O[C@@H]1CN(C)C(=O)Nc1cccc2ccccc12 | 3 | -5 | -8
C[C@@H]1CN([C@@H](C)CO)C(=O)c2cc(NC(=O)Nc3ccccc3)ccc2O[C@@H](C)CCCCO[C@H]1CN(C)S(=O)(=O)c1ccc(Cl)cc1 | -83* | . | 34
C[C@H](CO)N1C[C@H](C)[C@H](CN(C)S(=O)(=O)c2cn(C)cn2)Oc2cc(C3=CCCC3)ccc2S1(=O)=O | -2 | 0 | -112
COCC(=O)Nc1ccc2c(c1)[C@@H]1C[C@H](CC(=O)NCc3ccc(OC)cc3)O[C@@H](CO)[C@@H]1O2 | 25 | -1 | 3
O=S(=O)(c1cccc(F)c1)N1CC[C@@H]2[C@@H](CO)Nc3ccc(C#Cc4cccc(F)c4)cc3[C@@H]21 | -20 | 3 | 78
CCNC(=O)C[C@@H]1CC[C@@H]2[C@H](COc3ccc(NC(=O)c4ccc(F)cc4)cc3C(=O)N2C)O1 | -11 | 10 | -7
C[C@@H]1CN([C@H](C)CO)C(=O)c2cc(NC(=O)Nc3ccc(C(F)(F)F)cc3)ccc2O[C@@H](C)CCCCO[C@@H]1CN(C)Cc1ccncc1 | -77 | -4 | 92
CC=Cc1ccc2n(c1=O)C[C@@H]1[C@@H](CO)[C@H](C(=O)NC3CCCC3)N(Cc3ccncc3)[C@H]21 (mixture of isomers) | . | -1 | 20
